The whole screen tested about 3,200 compounds, of which about 110 (3.4%) showed an effect of 50% or more. For the sample, strong results were picked, then their nearest neighbours and some compounds at random.
The compounds below were run on T1, V. cholerae SAD30. Details: relative growth, OD600, LB; 25 µM; inhibitor.
T1 construct: SAD30
Set-up: species or system S. aureus MSSA476 (TSB) or V. cholerae SAD30 (LB); 384-well bacterial growth screen at 25 uM, OD600 relative to DMSO control

**Q.** With `CC(=O)Nc1ccc(C(=O)CCl)cc1` [10-O12, N-[4-(2-chloroacetyl)phenyl]acetamide] as the compound, how does the “% of control remaining” value read?
**A.** Its value is 74.4983%.

**Q.** For `O=C(CCl)c1ccc(CC(=O)N2CCOCC2)s1` [10-H06, 2-chloro-1-{5-[2-(morpholin-4-yl)-2-oxoethyl]thiophen-2-yl}ethan-1-one], which “% of control remaining” value is on record?
**A.** The value was 101.305%.

**Q.** How did the “% of control remaining” value turn out when `COc1ccc([N+](=O)[O-])cc1N1C(=O)C=CC1=O` [10-P13, 1-(2-methoxy-5-nitrophenyl)-2,5-dihydro-1H-pyrrole-2,5-dione] was run?
**A.** The value was 32.7294%.

**Q.** `CC(C#N)Oc1ccc(C=C(C#N)C(=O)Nc2ccccc2Cl)cc1` (centres unmarked) [9-E05, N-(2-chlorophenyl)-2-cyano-3-[4-(1-cyanoethoxy)phenyl]prop-2-enamide] was tested. Which “% of control remaining” value did it give?
**A.** Its value is 89.259%.

**Q.** For `O=C(CCl)c1c(-c2ccc(F)cc2)[nH]c2ccccc12` [10-P04, 2-chloro-1-[2-(4-fluorophenyl)-1H-indol-3-yl]ethan-1-one], which “% of control remaining” value is on record?
**A.** Its value is 95.8504%.

**Q.** For `Cn1ccc(C(=O)CCl)c1` [10-D08, 2-chloro-1-(1-methyl-1H-pyrrol-3-yl)ethan-1-one], which “% of control remaining” value is on record?
**A.** Its value is 103.176%.

**Q.** How did the “% of control remaining” value turn out when `CCN(Cc1ccc(Cl)s1)C(=O)CCl` [6-M11, 2-chloro-N-[(5-chlorothiophen-2-yl)methyl]-N-ethylacetamide] was run?
**A.** The value was 83.1169%.

**Q.** For `C=CC(=O)N(Cc1ccc(F)cn1)c1cnn(C2CCCC2)c1C` [1-D11, N-(1-cyclopentyl-5-methyl-1H-pyrazol-4-yl)-N-[(5-fluoropyridin-2-yl)methyl]prop-2-enamide], which “% of control remaining” value is on record?
**A.** The value was 86.846%.

**Q.** For `COc1ccc(Cl)cc1NC(=O)C(C)Cl` (centres unmarked) [6-G16, 2-chloro-N-(5-chloro-2-methoxyphenyl)propanamide], which “% of control remaining” value is on record?
**A.** The value was 89.3355%.

**Q.** How did the “% of control remaining” value turn out when `C=CC(=O)N(CCC(N)=O)C1CCOc2ccccc21` (centres unmarked) [3-F13, N-(2-carbamoylethyl)-N-(3,4-dihydro-2H-1-benzopyran-4-yl)prop-2-enamide] was run?
**A.** The value was 92.0897%.

**Q.** With `Cc1cccc(CC(=O)CCl)c1` [10-I19, 1-chloro-3-(3-methylphenyl)propan-2-one] as the compound, how does the “% of control remaining” value read?
**A.** Its value is 92.7333%.

**Q.** With `C=CC(=O)NCCCc1conc1C` [2-N13, N-[3-(3-methyl-1,2-oxazol-4-yl)propyl]prop-2-enamide] as the compound, how does the “% of control remaining” value read?
**A.** Its value is 87.88%.

**Q.** `NC(=O)COc1ccc(C(=O)CCl)cc1` [10-M07, 2-[4-(2-chloroacetyl)phenoxy]acetamide] was tested. Which “% of control remaining” value did it give?
**A.** The value was 49.25%.

**Q.** How did the “% of control remaining” value turn out when `CC(C)C(=O)Nc1ccc(C(=O)CCl)cc1` [10-D04, N-[4-(2-chloroacetyl)phenyl]-2-methylpropanamide] was run?
**A.** Its value is 37.405%.

**Q.** Which “% of control remaining” value does the source give for `O=C(CCl)c1ccoc1` [10-O09, 2-chloro-1-(furan-3-yl)ethan-1-one] here?
**A.** The value was 123.281%.

**Q.** For `COc1ccc(-n2c(C)c(C)c(C#N)c2NC(=O)CCl)cc1` [4-F20, 2-chloro-N-[3-cyano-1-(4-methoxyphenyl)-4,5-dimethyl-1H-pyrrol-2-yl]acetamide], which “% of control remaining” value is on record?
**A.** The value was 105.413%.

**Q.** Which “% of control remaining” value does the source give for `CC(NC(=O)CCl)c1cn(-c2ccccc2)nn1` (stereo not drawn) [5-O06, 2-chloro-N-[1-(1-phenyl-1H-1,2,3-triazol-4-yl)ethyl]acetamide] here?
**A.** Its value is 103.73%.

**Q.** How did the “% of control remaining” value turn out when `C=CCNC(=O)C(C#N)=Cc1cccc2ccccc12` [9-L10, 2-cyano-3-(naphthalen-1-yl)-N-(prop-2-en-1-yl)prop-2-enamide] was run?
**A.** Its value is 88.3073%.

**Q.** For `O=C(CCl)NCC(F)(F)c1cccnc1` [6-C21, 2-chloro-N-[2,2-difluoro-2-(pyridin-3-yl)ethyl]acetamide], which “% of control remaining” value is on record?
**A.** The value was 97.8292%.

**Q.** With `CCn1nc(C)c(CN(C)C(=O)CCl)c1C` [5-A10, 2-chloro-N-[(1-ethyl-3,5-dimethyl-1H-pyrazol-4-yl)methyl]-N-methylacetamide] as the compound, how does the “% of control remaining” value read?
**A.** The value was 104.907%.

**Q.** Which “% of control remaining” value does the source give for `C=CC(=O)NCCc1nc(C)cs1` [2-D05, N-[2-(4-methyl-1,3-thiazol-2-yl)ethyl]prop-2-enamide] here?
**A.** The value was 94.8278%.

**Q.** With `CCCn1c(C)cc(C=C(C#N)C(=O)Nc2ccc3c(c2)OCO3)c1C` [9-G07, N-(1,3-dioxaindan-5-yl)-2-cyano-3-(2,5-dimethyl-1-propyl-1H-pyrrol-3-yl)prop-2-enamide] as the compound, how does the “% of control remaining” value read?
**A.** The value was 88.5792%.

**Q.** Which “% of control remaining” value does the source give for `CCn1ncc(C(=O)CCl)n1` [10-E13, 2-chloro-1-(2-ethyl-2H-1,2,3-triazol-4-yl)ethan-1-one] here?
**A.** The value was 0%.

**Q.** Which “% of control remaining” value does the source give for `C=CC(=O)Nc1ccc(S(=O)(=O)N(C)C)c(C)c1` [2-E06, N-[4-(dimethylsulfamoyl)-3-methylphenyl]prop-2-enamide] here?
**A.** The value was 93.4382%.

**Q.** `CCn1nc(C)c(C(=O)CCl)n1` [10-P08, 2-chloro-1-(2-ethyl-5-methyl-2H-1,2,3-triazol-4-yl)ethan-1-one] was tested. Which “% of control remaining” value did it give?
**A.** Its value is 40.2104%.

**Q.** With `COc1ccc(Cl)cc1N1C(=O)C=CC1=O` [10-K10, 1-(5-chloro-2-methoxyphenyl)-2,5-dihydro-1H-pyrrole-2,5-dione] as the compound, how does the “% of control remaining” value read?
**A.** The value was 24.1574%.

**Q.** Which “% of control remaining” value does the source give for `CC(C)CC(=O)Nc1ccc(C(=O)CCl)cc1` [10-N06, N-[4-(2-chloroacetyl)phenyl]-3-methylbutanamide] here?
**A.** Its value is 76.8362%.

**Q.** Which “% of control remaining” value does the source give for `O=C(CCl)Nc1ccc(F)c(F)c1F` [4-M05, 2-chloro-N-(2,3,4-trifluorophenyl)acetamide] here?
**A.** Its value is 104.033%.

**Q.** How did the “% of control remaining” value turn out when `C=CC(=O)NC1CC(C)Cc2cc(OC)ccc21` (centres unmarked) [3-L17, N-(6-methoxy-3-methyl-1,2,3,4-tetrahydronaphthalen-1-yl)prop-2-enamide] was run?
**A.** The value was 87.3259%.

**Q.** `O=C(NC1CC1)C1(C(=O)N2CCSSCC2)CCC1` [10-B21, N-cyclopropyl-1-(1,2,5-dithiazepane-5-carbonyl)cyclobutane-1-carboxamide] was tested. Which “% of control remaining” value did it give?
**A.** The value was 104.89%.

**Q.** For `Cn1nc(C(F)(F)F)cc1CN(C(=O)CCl)C1CCCC1` [5-C16, 2-chloro-N-cyclopentyl-N-{[1-methyl-3-(trifluoromethyl)-1H-pyrazol-5-yl]methyl}acetamide], which “% of control remaining” value is on record?
**A.** Its value is 89.1037%.

**Q.** How did the “% of control remaining” value turn out when `Cc1ccc(NC(=O)C2(CNC(=O)C(C)Cl)CCCC2)cc1C` (centres unmarked) [7-J13, 1-[(2-chloropropanamido)methyl]-N-(3,4-dimethylphenyl)cyclopentane-1-carboxamide] was run?
**A.** The value was 74.8059%.

**Q.** Which “% of control remaining” value does the source give for `C=CC(=O)NCc1ccc2oc(=O)n(C)c2c1` [2-L15, N-[(3-methyl-2-oxo-2,3-dihydro-1,3-benzoxazol-5-yl)methyl]prop-2-enamide] here?
**A.** Its value is 88.6519%.

**Q.** How did the “% of control remaining” value turn out when `O=C(CCl)Cc1ccc(F)cc1Cl` [10-E19, 1-chloro-3-(2-chloro-4-fluorophenyl)propan-2-one] was run?
**A.** The value was 21.0403%.

**Q.** With `Cc1c(Cl)cccc1NC(=O)C(C)Cl` (stereo not drawn) [6-I10, 2-chloro-N-(3-chloro-2-methylphenyl)propanamide] as the compound, how does the “% of control remaining” value read?
**A.** The value was 83.2686%.

**Q.** Which “% of control remaining” value does the source give for `O=CN1CCc2cc(C(=O)CCl)ccc21` [10-K20, 5-(2-chloroacetyl)-2,3-dihydro-1H-indole-1-carbaldehyde] here?
**A.** Its value is 27.1186%.

**Q.** How did the “% of control remaining” value turn out when `Cc1cccc(N2C(=O)C=CC2=O)c1C` [10-H05, 1-(2,3-dimethylphenyl)-2,5-dihydro-1H-pyrrole-2,5-dione] was run?
**A.** Its value is 27.1186%.

**Q.** How did the “% of control remaining” value turn out when `CC(NC(=O)CCl)c1ccc2c(c1)CCCC2` (stereo not drawn) [4-B03, 2-chloro-N-[1-(5,6,7,8-tetrahydronaphthalen-2-yl)ethyl]acetamide] was run?
**A.** The value was 113.867%.

**Q.** `CN(C)CCN1C(=O)C=CC1=O` [10-G11, 1-[2-(dimethylamino)ethyl]-2,5-dihydro-1H-pyrrole-2,5-dione] was tested. Which “% of control remaining” value did it give?
**A.** Its value is 99.9026%.

**Q.** `Cc1cc(C=C(C#N)C(=O)Nc2nccs2)cc(C)c1O` [9-D13, 2-cyano-3-(4-hydroxy-3,5-dimethylphenyl)-N-(1,3-thiazol-2-yl)prop-2-enamide] was tested. Which “% of control remaining” value did it give?
**A.** The value was 84.7723%.

**Q.** `CN(Cc1ccccc1)S(=O)(=O)c1ccc(NC(=O)CCl)cc1` [5-K08, N-{4-[benzyl(methyl)sulfamoyl]phenyl}-2-chloroacetamide] was tested. Which “% of control remaining” value did it give?
**A.** The value was 97.1735%.

**Q.** How did the “% of control remaining” value turn out when `COc1ccccc1N1C(=O)C=CC1=O` [10-O10, 1-(2-methoxyphenyl)-2,5-dihydro-1H-pyrrole-2,5-dione] was run?
**A.** The value was 26.0277%.

**Q.** Which “% of control remaining” value does the source give for `CC(NC(=O)CCl)C(=O)N1CCS(=O)(=O)CC1` (centres unmarked) [5-K14, 2-chloro-N-[1-(1,1-dioxo-1lambda6-thiomorpholin-4-yl)-1-oxopropan-2-yl]acetamide] here?
**A.** Its value is 88.7675%.

**Q.** For `Cc1cc(C(=O)CCl)c(C)n1C(C)c1ccccc1` (centres unmarked) [10-P17, 2-chloro-1-[2,5-dimethyl-1-(1-phenylethyl)-1H-pyrrol-3-yl]ethan-1-one], which “% of control remaining” value is on record?
**A.** Its value is 96.4738%.

**Q.** With `COc1ccc(CCN2C(=O)C=CC2=O)cc1OC` [10-H07, 1-[2-(3,4-dimethoxyphenyl)ethyl]-2,5-dihydro-1H-pyrrole-2,5-dione] as the compound, how does the “% of control remaining” value read?
**A.** The value was 98.344%.

**Q.** Which “% of control remaining” value does the source give for `C=CC(=O)N1CCC(C(=O)N2Cc3ccc([N+](=O)[O-])cc3C2)CC1` [2-F04, 1-[4-(5-nitro-2,3-dihydro-1H-isoindole-2-carbonyl)piperidin-1-yl]prop-2-en-1-one] here?
**A.** The value was 98.2245%.

**Q.** With `Cc1cc(NC(=O)CN(C)C(=O)C(C)Cl)no1` (stereo not drawn) [7-M19, 2-chloro-N-methyl-N-{[(5-methyl-1,2-oxazol-3-yl)carbamoyl]methyl}propanamide] as the compound, how does the “% of control remaining” value read?
**A.** The value was 81.8107%.
